# Screens as filed in PubChem BioAssay.
# Hits are enriched below; roughly 8.1% of the tested compounds scored in any of these assays.
# SW480 rereplic – induces DNA re-replication in SW480 colon adenocarcinoma cells | SW480 DNA re-replication, Hoechst DNA content imaging, 48 h | AID 624297 | 340,000 compounds, 1.8% hits | Potency, µM (series often up to 46.1 µM), without a hit: at the highest dose re-replication activation, most hits filed as activators; note: % of control where 0% means no effect; nearly all actives have a fitted effect of over 55% in size
#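 Quantitative HTS format with DMSO vehicle controls; 48 hr drug incubation at 37 C, then 40 min Hoechst staining and scanning imager measurement at 405 nm excitation.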
# KB-3-1 tox – kills parental KB-3-1 adenocarcinoma cells. Potency, µM (series often up to 46.1 µM), usual class: cytotoxic. AID 1347075. KB-3-1 viability, CellTiter-Glo ATP luminescence, 72 h. 400,000 compounds, 1.4% hits; note: % is set by controls: 0 for no effect and ±100 for the full control effect; nearly all actives have a fitted effect of over 60% in size
#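 Here the drug-naive KB-3-1 line serves as comparator for MDR sub-line selectivity; cells received compound titrations, 72 h at 37 °C, then CellTiter-Glo readout.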
# KB-V1 MDR tox – kills drug-selected multidrug resistant KB-V1 cells; KB-V1 MDR cells viability, CellTiter-Glo, 72 h; Potency, µM (doses to about 46.1 µM), most hits filed as cytotoxic; 400,000 compounds, 3.4% hits; AID 1347076; note: % is set by controls: 0 for no effect and ±100 for the full control effect; nearly all actives have a fitted effect of over 60% in size
#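 Cytotoxicity via CellTiter-Glo luminescence after 72 h compound exposure at 37 degrees C. Cells: drug-selected KB-V1 line, DMEM phenol-red free plus 10% FBS. Compounds tested at multiple concentrations; normalized data fitted to concentration-effect curves.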
# ELG1 repair inh – ELG1-dependent DNA repair inhibition; HEK293T ELG1-luciferase reporter, luminescence, 16 h; DNA damage induced by 5-fluorouridine; Potency, µM (doses to about 46.1 µM), for the others: at the highest dose activity change, negative = inhibition, usual class: inhibitors; 330,000 compounds, 2.3% hits; note: % is set by controls: 0 for no effect and ±100 for the full control effect; nearly all actives have a fitted effect of over 55% in size
#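 Reporter activity after DNA damage by 5-fluorouridine is monitored. Compound-treated cells incubate 16 hr at 37 °C, then ONE-Glo is added for 30 min before luminescence reading.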
# MCF10A rereplic – inducers of DNA re-replication in MCF 10A breast cells | 350,000 compounds, 2.9% hits | MCF 10A DNA re-replication, Hoechst nuclear intensity, 48 h | Potency, µM (top dose mostly 46.1 µM), inactives show at the top dose activity, positive = re-replication, usual class: activators; note: % of control where 0% means no effect; nearly all actives have a fitted effect of over 50% in size
# Starred values were filed as active, the others as inactive; i = inactive; ? = inconclusive; · = no result shown; ! = a repeat was not active; [ ] = another dose, or the depositor's remark. Calls come from the whole dose curve; as a rule, active = well fitted curve in the direction sought with a large enough effect; inconclusive = small, poorly fitted or top-dose-only effect, or another doubt; inactive = no such curve, though single readings can be large; an effect the other way counts as inactive or inconclusive. Potency is the fitted concentration of half-maximal effect.
SMILES,SW480 rereplic,KB-3-1 tox,KB-V1 MDR tox,ELG1 repair inh,MCF10A rereplic
CCCCOc1ccc(CC(=O)N(C)O)cc1,·,?,i,·,·
COc1ccc(-c2nnc(SCc3cc(=O)c4cc(C)cc(C)c4[nH]3)n2C)cc1,·,8.2µM*,?,·,·
CSCCC(NC(=O)COc1ccccc1)C(=O)OCC(=O)c1ccccc1 (stereo not drawn),-12.5%,i,i,15.9%,-14.6%
Cc1ccc(C)c(N2CCN(C(=O)c3ccc(Nc4nc5ccccc5n5nnnc45)cc3)CC2)c1,·,i,?,·,·
O=C(NCc1ccccc1)N1CCn2c(nc3ccccc32)C1,1.3%,i,18.4µM*,-3.6%,-0.5%
Cc1cc(C(=O)CSc2nc(N)cc(=O)[nH]2)ccc1F,7.0%,i,i,-5.5%,13µM*
O=C(O)c1cccc(-n2c(/C=C/c3ccccc3)nc3ccccc3c2=O)c1,?,i,i,15.0%,15.1%
O=C(Nc1nc(COc2ccccc2)cs1)C12CC3CC(CC(C3)C1)C2,-3.0%,i,i,?,8.2µM*
CC(=O)Oc1ccc(N(C(C)=O)S(=O)(=O)c2ccc(Cl)cc2)c2ccccc12,14.8%,i,?,18.3µM*,6.1%
Clc1ccc(Cn2cc3c(n2)-c2cc4ccccc4n2C3)cc1,·,i,i,·,·
COc1ccc(NC(=O)c2cccc3c2C(=O)c2ccc(-c4ccc(F)cc4OCc4ccccc4)cc2S3(=O)=O)cc1,?,i,i,4.8%,?
CC(Sc1nnc(NC2CC2)s1)C(=O)Nc1ccc(N2CCOCC2)cc1 (stereo not drawn),-6.9%,i,i,-0.1%,4.0%
Cc1c(C(=O)N2CCN(Cc3nccn3C)CC2)oc2c(F)cccc12,·,i,i,·,·
O=C(CCCSc1ccc(Cl)cc1)Nc1ccccc1O,-1.6%,i,i,?,?
CCn1nnc(NC(=O)COc2cc(C)ccc2C(C)C)n1,-4.2%,i,14.6µM*,0.0%,4.2%
COc1ccc(S(=O)(=O)N2CCCCCC2)cc1N(C)S(=O)(=O)c1ccc(Cl)cc1,-0.1%,i,20.6µM*,?,3.8%
Cc1ccc(S(=O)(=O)N2CCCN(c3nc(-c4cccs4)nc4ccccc34)CC2)cc1,·,i,?,·,·
COc1cccc(OCCN2CCN(c3ncnc4c3cnn4-c3ccccc3)CC2)c1,21.0%,i,5.17µM*,?,18.4µM*
Cc1ccccc1-c1nc(-c2ccc(NC(=O)c3ccc4c(c3)OCO4)cc2)no1,8.9%,?,?,?,?
Cc1cccc(-c2nnc3n(CCc4ccccc4)c(=O)c4ccccc4n23)c1,·,?,i,·,·
CC(OC(=O)Cc1c[nH]c2ccccc12)C(=O)NC1CCCCC1C (stereo not drawn),0.7%,i,i,?,-1.9%
CCCCn1c(N)c(N(CC)C(=O)c2ccc(-c3ccc(Cl)cc3)o2)c(=O)[nH]c1=O,22.6%,i,?,9.7%,3.1%
COc1ccc(C(=O)Nc2nnc(-c3cccs3)s2)cc1,?,5.17µM*,?,?,?
O=C(COc1ccccc1Cl)Nc1ccc2[nH]c(=O)[nH]c2c1,-7.2%,1.46µM*,0.517µM*,-1.3%,-0.1%
COc1cccc(C(=O)c2sc(NC(C)C)nc2N)c1,?,16.4µM*,?,20.6µM*,5.8µM*
SMILES,SW480 rereplic,KB-3-1 tox,KB-V1 MDR tox,ELG1 repair inh,MCF10A rereplic
COc1ccc(N2CCN(CCCNC(=O)c3cnn(-c4ccc(F)cc4)c3-n3cccc3)CC2)cc1,·,23.1µM*,?,·,·
CCOc1ccccc1NC(=O)c1cc(C(=O)c2cc(Br)ccc2O)coc1=N,?,?,?,?,7.31µM*
C=CC[C@H](CC(=O)N(CCO)Cc1ccccc1)C(=O)N[C@H](COC(=O)[C@@H](CC=C)Cc1ccc(F)cc1)Cc1c[nH]c2ccccc12,?,?,?,23.1µM*,?
Cc1ccc(CNS(=O)(=O)c2cc3[nH]c(=O)c(=O)[nH]c3cc2C)cc1,·,i,?,·,·
CC(C)NC1=C(Cl)C(=O)c2ccccc2C1=O,13µM*,?,i,0.9%,?
COCc1cc(=O)[nH]c(SCCS(=O)(=O)c2ccc(C)cc2)n1,-6.1%,i,i,0.0%,-1.1%
